# In the antibiotic and cytotoxicity screens of Wong et al. (2023):
# The whole screen tested about 39,000 compounds, of which about 1,500 (3.8%) were called active. The entries come from a sample that favours actives as a whole.
# System: HSkMC (human skeletal muscle cells)
# Assay: cytotoxicity call (relative viability < 0.9)
# Settings: 10 µM
row,SMILES,cytotoxicity call
1,COc1ccc(NC(=O)Nc2ccc3c(c2)C(=O)N([C@H](C)CO)C[C@H](C)[C@@H](CN(C)Cc2ccc(C(F)(F)F)cc2)OCCCC[C@H](C)O3)cc1,inactive
2,COc1ccc(C#Cc2ccc3c(c2)O[C@@H](CN(C)C(C)=O)[C@@H](C)CN([C@H](C)CO)S3(=O)=O)cc1,inactive
3,O=C(C[C@@H]1C[C@H]2c3cc(NC(=O)C4CCOCC4)ccc3O[C@H]2[C@H](CO)O1)NCc1ccc2c(c1)OCO2,inactive
4,C[C@H](CO)N1C[C@H](C)[C@@H](CN(C)Cc2ccc(-c3ccccc3)cc2)OCc2ccccc2-c2c(n(C)c3ccccc23)C1=O,inactive
5,C[C@@H]1CN([C@@H](C)CO)C(=O)c2cc(NS(C)(=O)=O)ccc2O[C@@H]1CN(C)Cc1ccc(C(=O)Nc2ccccc2N)cc1,inactive
6,C[C@H](CO)N1C[C@H](C)[C@H](CN(C)CC2CCCCC2)Oc2ccc(NC(=O)Cn3cnnn3)cc2C1=O,inactive
7,C[C@@H]1CCCCO[C@H](CN(C)S(C)(=O)=O)[C@@H](C)CN([C@@H](C)CO)C(=O)c2cc(NS(=O)(=O)c3ccc(F)cc3)ccc2O1,inactive
8,C[C@H]1CN([C@@H](C)CO)C(=O)c2cc(NC(=O)Nc3ccc4c(c3)OCO4)ccc2O[C@@H]1CN(C)C(=O)Nc1ccc(C(F)(F)F)cc1,inactive
9,Cc1cccc2c3c(ccc12)C1=C(C(=O)C3=O)C(C)CO1 (stereo not given),inactive
10,COCC#Cc1ccc2c(c1)O[C@H](CN(C)S(=O)(=O)c1ccc(OC)cc1)[C@H](C)CN([C@@H](C)CO)S2(=O)=O,inactive
11,C[C@@H]1CN([C@@H](C)CO)S(=O)(=O)c2ccc(Br)cc2O[C@H]1CN(C)C(=O)c1ccncc1,inactive
12,Cn1c(-c2ccccc2)c[nH]c1=S,inactive
13,NC1CCCCC1N.O=C1[O][Pt][O]C1=O (stereo not given),inactive
14,COc1ccc(OC)c(CCNC(=O)CN)c1,inactive
15,Cc1c(-c2ccnn2C)cc(C(=O)NCc2ccc(S(C)(=O)=O)cn2)c(=O)n1-c1cccc(C(F)(F)F)c1,inactive
16,C[C@@H]1CN([C@@H](C)CO)C(=O)c2ccccc2-c2ccccc2CO[C@@H]1CN(C)Cc1ccc(Cl)c(Cl)c1,inactive
17,Cn1cc(N2C[C@]3(CNCCOC3)OCC2=O)cn1,inactive
18,Cc1noc(C)c1NC(=O)N(C)C[C@H]1Oc2ccc(NS(=O)(=O)c3c(C)noc3C)cc2C(=O)N([C@@H](C)CO)C[C@@H]1C,inactive
19,C[C@@H]1CN([C@H](C)CO)S(=O)(=O)c2ccc(C#Cc3ccccc3)cc2O[C@@H]1CN(C)S(=O)(=O)c1ccccc1F,inactive
20,Cc1ccc(S(=O)(=O)N(C)C[C@H]2OCCCC[C@@H](C)Oc3ccc(NC(=O)Nc4ccc(F)cc4)cc3C(=O)N([C@@H](C)CO)C[C@H]2C)cc1,inactive
21,CC(C)c1cc(C(C)C)c(CC(=O)NS(=O)(=O)Oc2c(C(C)C)cccc2C(C)C)c(C(C)C)c1,active

row,SMILES,cytotoxicity call
1,C[C@H](CO)N1C[C@H](C)[C@@H](CN(C)Cc2ccc(C(=O)O)cc2)Oc2ccc(NC(=O)Nc3ccc(C(F)(F)F)cc3)cc2C1=O,inactive
2,Cc1noc(C)c1NC(=O)Nc1ccc2c(c1)C(=O)N([C@@H](C)CO)C[C@H](C)[C@@H](CN(C)Cc1ccc(C(F)(F)F)cc1)O2,inactive
3,O=C(C[C@H]1C=C[C@@H](NC(=O)Nc2cc(F)ccc2F)[C@@H](CO)O1)NCCCN1CCOCC1,inactive
4,COc1ccc(CN(C)C[C@@H]2OCCCC[C@@H](C)Oc3ccc(NS(=O)(=O)c4ccc(OC)cc4)cc3C(=O)N([C@H](C)CO)C[C@@H]2C)cc1,inactive
5,CCO[C@H]1OC(C(=O)N2CCN(Cc3ccccc3)CC2)=C[C@@H](C)[C@@H]1CCCOC(=O)NCCCCCC(=O)NO,inactive
6,C[C@@H]1CCCCO[C@@H](CN(C)C(=O)C2CCCCC2)[C@H](C)CN([C@H](C)CO)C(=O)c2cc(NC(=O)Nc3ccc(C(F)(F)F)cc3)ccc2O1,inactive
7,CC(/C=C/C(=O)NO)=C\c1ccccc1OCc1cn(CCNC(=O)[C@@H](NS(=O)(=O)c2ccc(C)cc2)C(C)C)nn1,inactive
8,C[C@@H]1CCCCO[C@H](CN(C)CC2CCCCC2)[C@H](C)CN([C@@H](C)CO)C(=O)c2cc(NS(=O)(=O)c3ccc(Cl)cc3)ccc2O1,active
9,C[C@@H]1CN([C@@H](C)CO)C(=O)c2cc(NC(=O)Nc3ccc(C(F)(F)F)cc3)ccc2O[C@@H]1CN(C)Cc1ccccc1,active
10,COc1ccc(S(=O)(=O)Nc2ccc3c(c2)C(=O)N([C@H](C)CO)C[C@@H](C)[C@@H](CN(C)Cc2ccc(C(F)(F)F)cc2)OCCCC[C@@H](C)O3)cc1,active
11,O=C1C(=O)N(C[C@@H](O)COc2cccc3ccccc23)C(=O)C(=O)N1C[C@@H](O)COc1cccc2ccccc12,inactive
12,Cc1ccc(S(=O)(=O)Nc2ccc3c(c2)CC(=O)N([C@H](C)CO)C[C@H](C)[C@H](CN(C)Cc2ccc(Cl)c(Cl)c2)O3)cc1,active
13,COc1ccc(S(=O)(=O)N(C)C[C@H]2Oc3ccc(NC(=O)Nc4cccc5ccccc45)cc3C(=O)N([C@H](C)CO)C[C@H]2C)cc1,inactive
14,C[C@H]1CN([C@@H](C)CO)C(=O)c2cccc(NC(=O)Nc3ccc(C(F)(F)F)cc3)c2O[C@@H]1CN(C)C(=O)Nc1ccccc1,inactive
15,C[C@@H]1CN([C@@H](C)CO)C(=O)c2cccc(NC(=O)Nc3ccc(C(F)(F)F)cc3)c2O[C@H]1CN(C)S(=O)(=O)c1ccc(Cl)cc1,inactive
16,C=CCC[C@@H](Cc1ccc(F)cc1)C(=O)O[C@@H](CNC(=O)[C@H](CC=C)CC(=O)N(CCO)Cc1ccccc1)c1ccccc1,active
17,C[C@H]1CN([C@@H](C)CO)S(=O)(=O)c2ccc(C#Cc3ccc(F)cc3)cc2O[C@H]1CN(C)CC1CC1,inactive
18,CC(C)NC(=O)N(C)C[C@@H]1Oc2c(NC(=O)NC3CCCCC3)cccc2C(=O)N([C@@H](C)CO)C[C@@H]1C,inactive
19,CC(C)NC(=O)Nc1cccc2c1O[C@H](CN(C)Cc1ccc(-c3ccccc3)cc1)[C@H](C)CN([C@@H](C)CO)C2=O,inactive
20,COc1ccc2c(c1)n(CCN)c(=O)n2C(=O)[C@@H]1C[C@H](C)CC[C@H]1C(C)C,active
